The source of these data is PubChem BioAssay (Tox21).

Values without a mark were called inactive. Inconclusive results are not listed. The source made the active and inactive calls. Unless noted, calls come from the whole dose curve.

Assay [1] is described as follows: Nuclear factor erythroid 2-related factor 2/antioxidant responsive element (Nrf2/ARE) small molecule agonists: qHTS cell viability counter screen in human keratinocytes (AID 1919968; active = well fitted curve in the direction sought with a large enough effect in the repeat runs; an effect the other way counts as inactive or inconclusive; note: nearly all actives have a fitted effect of over 55% in size). In a few lines: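 Parallel cytotoxicity read: KeratinoSens HaCaT cells, compound treatment 23 h, viability by CellTiter-Fluor fluorescence 1 h post-reagent.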
The nature of assay [2]: Nuclear factor erythroid 2-related factor 2/antioxidant responsive element (Nrf2/ARE) small molecule agonists: luciferase reporter gene qHTS assay in human keratinocytes (AID 1919969). Note: nearly all actives have a fitted effect of over 35% in size. Note: potency is the fitted concentration of half-maximal effect.
Assay [3] addresses Gonadotropin-releasing hormone receptor (Homo sapiens) (UniProt P30968). Kind of assay: Human gonadotropin-releasing hormone receptor (GnRHR) small molecule agonists, calcium flux assay in GnRHR-HEK293 cells (AID 1920063). Note: nearly all actives have a fitted effect of over 35% in size. A digest of the protocol:
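Calcium flux, agonist mode, human GnRHR stably integrated in HEK293; dye 1 h at 37 C before compound; Ex/Em=480/540 kinetic read, 3 min; 15 concentrations, triplicate.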

Assay [4] concerns the target KiSS-1 receptor (Homo sapiens) (UniProt Q969F8). Kind of assay: Human kisspeptin (KISS1R) small molecule agonists, calcium flux assay in KISS1R-HEK293 cells (AID 1920064; active = well fitted curve in the direction sought with a large enough effect in the repeat runs; an effect the other way counts as inactive or inconclusive). In a few lines: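 Triplicate 15-concentration series were applied to dye-loaded human KISS1R HEK293 cells, and agonist-evoked calcium fluorescence was captured for 3 min.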
A short description of assay [5]: G protein-coupled receptor (GPCR) small molecule agonists, calcium flux assay: HEK293 wild type cell line counter screen (AID 1920065). In a few lines:
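Non-specific calcium responders were flagged by adding DMSO-dissolved compounds to dye-loaded cells and reading 480/540 nm fluorescence each second for 3 min; ATP served as positive control.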

The nature of assay [6]: p53 small molecule agonists, cell-based qHTS assay with human liver microsomes (AID 1963577).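 Note: p53 response element beta-lactamase reporter cells with liver microsomes plus NADPH.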 A digest of the protocol: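 Metabolically competent format: test substances, human liver microsomes and NADPH (both 0.5 mg/mL final) incubated with p53RE-bla cells 16 h at 37 C. Beta-lactamase reporter signal then quantified by fluorescence.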
Assay [7] in a line: p53 small molecule agonists, cell-based qHTS assay with rat liver microsomes (AID 1963578). In a few lines:
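Each plate received p53RE-bla cells, then compound, then rat liver microsomes and NADPH (both 0.5 mg/mL final). Plates were held 16 h at 37 C, and beta-lactamase activity was detected with LiveBLAzer over 2 h.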

A short description of assay [8]: p53 small molecule agonists, cell-based qHTS assay with human liver microsomes: qHTS cell viability counter screen (AID 1963579). Note: nearly all actives have a fitted effect of over 45% in size. In a few lines:
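Tox21 library compounds, delivered from DMSO stocks, were tested on p53RE-bla cells together with 0.5 mg/mL human liver microsomes and 0.5 mg/mL NADPH (final) over 16 h at 37 C; CellTiter-Glo luminescence served as the cytotoxicity measure.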

Assay [9] is described as follows: p53 small molecule agonists, cell-based qHTS assay with rat liver microsomes: qHTS cell viability counter screen (AID 1963580). Note: nearly all actives have a fitted effect of over 45% in size. A digest of the protocol:
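Cytotoxicity counter screen: intracellular ATP read by CellTiter-Glo luminescence in the p53 reporter wells. HCT-116 p53RE-bla cells were treated for 16 h at 37 C alongside rat liver microsomes and NADPH, each 0.5 mg/mL final.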

Assay [10] in a line: p53 small molecule agonists, cell-based qHTS assay: qHTS cell viability counter screen (AID 1963581). Note: nearly all actives have a fitted effect of over 45% in size. A digest of the protocol:
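Multiplexed with the reporter read, a CellTiter-Glo step (30 min, room temperature) gauges ATP-based viability of HCT-116 p53RE-bla cells after 16 h compound incubation at 37 C.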

A short description of assay [11]: p53 small molecule agonists, cell-based qHTS assay (AID 1963582; active = well fitted activation curve with a large enough effect in the signal ratio in the repeat runs, not every such curve was filed as active; the % refers to the signal ratio). In a few lines:
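Beta-lactamase reporter cells (p53RE-bla) treated with compounds for 16 h at 37 C; FRET substrate, 2 h, room temperature; fluorescence intensity.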

Assay [12] in a line: cAMP Responsive Elements (CRE) small molecule agonists, cell-based qHTS assay (AID 1963590). In a few lines: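 Quantitative HTS for CRE agonists: HEK 293T CRE-bla cells, overnight plating, 3 h compound incubation at 37 C/5% CO2, then 2 h room-temperature LiveBLAzer B/G FRET substrate loading.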
Assay [13] can be described thus: cAMP Responsive Elements (CRE) small molecule antagonists, cell-based qHTS assay (AID 1963591; active = well fitted inhibition curve with a large enough effect in the signal ratio in the repeat runs, not every such curve was filed as active; the % refers to the signal ratio). In a few lines:
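Fluorescence intensity from cleaved LiveBLAzer B/G substrate (2 h, room temperature) quantified CRE-bla activity in HEK 293T cells exposed 3 h to compound with 0.25 uM final NKH477.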

For assay [14], the target named is Beta-2 adrenergic receptor (Homo sapiens) (UniProt P07550). Nature of the assay: Adrenergic beta2 receptor (ADRB2) small molecule antagonists, cell-based qHTS assay (AID 1963592). Note: series mostly up to about 92 µM; nearly all actives have a fitted effect of over 50% in size. A digest of the protocol: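 Assay format: CHO-ADRB2 cells, 18-20hr seeding at 37C/5% CO2, then compound plus 1nM isoproterenol agonist mix for 0.5hr RT. Homogeneous time-resolved fluorescence cAMP detection after 1hr, expressed as 665/615 nm ratio.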

For assay [15], the target named is D(2) dopamine receptor (Homo sapiens) (UniProt P14416). Kind of assay: Dopamine D2 receptor (DRD2) small molecule antagonists, cell-based qHTS assay (AID 1963595; active = well fitted inhibition curve with a large enough effect in the signal ratio in the repeat runs, with a control signal flat; the % refers to the signal ratio). A digest of the protocol: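 Antagonism was scored as restored cAMP in HEK293-DRD2 cells. These cells were stimulated with 200 nM NKH477 and 12 nM quinpirole for 30 min at room temperature, in the presence of 0.1 mM Ro20-1724.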

Assay [16] deals with 5-hydroxytryptamine receptor 2A (Homo sapiens) (UniProt P28223). Kind of assay: 5-hydroxytryptamine receptor 2A (HTR2A) small molecule antagonists, cell-based qHTS assay (AID 1963586). Note: nearly all actives have a fitted effect of over 45% in size. In a few lines: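 CHO cells stably expressing human HTR2A were plated for 18 h at 37 C, then loaded with calcium dye for 1 h. Compounds were preincubated 5 min at room temperature before DOI (4 nM solution) was added. Kinetic fluorescence was read for 3 min.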

Assay [17] shares this target. Kind of assay: 5-hydroxytryptamine receptor 2A (HTR2A) small molecule agonists, cell-based qHTS assay (AID 1963587). Note: nearly all actives have a fitted effect of over 30% in size. In a few lines: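 Kinetic calcium-flux fluorescence (2 min, 1 sec intervals) after compound addition in agonist mode. HTR2A-CHO cells were cultured 18 h, then dye-loaded 1 h at 37 C.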
Assay [18] addresses Muscarinic acetylcholine receptor M1 (Homo sapiens) (UniProt P11229). Nature of the assay: Cholinergic receptor muscarinic 1 (CHRM1) small molecule agonists, cell-based qHTS assay (AID 1963589). Note: nearly all actives have a fitted effect of over 35% in size. A digest of the protocol:
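qHTS, 15-point titration, 3 independent runs: compounds pin-transferred onto dye-loaded CHRM1-CHO cells (human M1), calcium fluorescence followed every second to detect agonism.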

The target in assay [19] is D(2) dopamine receptor (Homo sapiens) (UniProt P14416). Nature of the assay: Dopamine D2 receptor (DRD2) small molecule agonists, cell-based qHTS assay (AID 1963594). Note: nearly all actives have a fitted effect of over 35% in size. A digest of the protocol:
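cAMP accumulation in DRD2-HEK293 cells measured by HTRF after 1 h detection; compounds added 10 min before NKH477 (200nM […]) forskolin-analogue stimulation, 30 min at room temperature, with Ro20-1724 present at 0.1 mM final.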

Assay [20] addresses Beta-2 adrenergic receptor (Homo sapiens) (UniProt P07550). Kind of assay: Adrenergic beta2 receptor (ADRB2) small molecule agonists, cell-based qHTS assay (AID 1963593).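 Note: CHO cells stably overexpressing human ADRB2.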 In a few lines: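 CHO cells stably over-expressing ADRB2 were plated overnight at 37C, then dosed with compounds plus a stimulation mix containing 100uM IBMX and 25uM Ro-20-1724 for 0.5hr at room temperature. cAMP was measured by HTRF competition, 1hr.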
% is set by controls: 0 for no effect and ±100 for the full control effect.

Chain of Muscarinic acetylcholine receptor M1 (Homo sapiens) (P11229 whole entry, looked up): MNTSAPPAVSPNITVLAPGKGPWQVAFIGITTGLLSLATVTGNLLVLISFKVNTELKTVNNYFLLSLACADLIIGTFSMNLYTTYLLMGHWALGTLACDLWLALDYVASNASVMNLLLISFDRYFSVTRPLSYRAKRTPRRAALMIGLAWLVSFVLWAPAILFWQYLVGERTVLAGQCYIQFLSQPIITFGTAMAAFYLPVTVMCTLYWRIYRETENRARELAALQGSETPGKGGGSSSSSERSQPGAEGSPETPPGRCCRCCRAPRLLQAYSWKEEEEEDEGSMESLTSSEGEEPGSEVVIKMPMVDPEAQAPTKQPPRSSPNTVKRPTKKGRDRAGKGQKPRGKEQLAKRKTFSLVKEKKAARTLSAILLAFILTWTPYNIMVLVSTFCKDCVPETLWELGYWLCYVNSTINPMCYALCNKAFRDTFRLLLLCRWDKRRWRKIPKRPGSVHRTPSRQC
Chain of Beta-2 adrenergic receptor (Homo sapiens) (P07550 whole entry, looked up): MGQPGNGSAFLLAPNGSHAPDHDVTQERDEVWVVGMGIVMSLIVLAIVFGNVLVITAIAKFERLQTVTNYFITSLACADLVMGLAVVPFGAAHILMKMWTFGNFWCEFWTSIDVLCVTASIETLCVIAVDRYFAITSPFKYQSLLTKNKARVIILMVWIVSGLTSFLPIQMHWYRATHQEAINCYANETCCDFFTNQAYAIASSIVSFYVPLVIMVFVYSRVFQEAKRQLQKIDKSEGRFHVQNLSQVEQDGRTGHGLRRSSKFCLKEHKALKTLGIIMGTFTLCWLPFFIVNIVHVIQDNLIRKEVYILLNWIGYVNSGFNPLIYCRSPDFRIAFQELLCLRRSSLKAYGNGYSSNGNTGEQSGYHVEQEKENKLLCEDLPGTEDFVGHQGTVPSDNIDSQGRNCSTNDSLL
Chain of Gonadotropin-releasing hormone receptor (Homo sapiens) (P30968 whole entry, looked up): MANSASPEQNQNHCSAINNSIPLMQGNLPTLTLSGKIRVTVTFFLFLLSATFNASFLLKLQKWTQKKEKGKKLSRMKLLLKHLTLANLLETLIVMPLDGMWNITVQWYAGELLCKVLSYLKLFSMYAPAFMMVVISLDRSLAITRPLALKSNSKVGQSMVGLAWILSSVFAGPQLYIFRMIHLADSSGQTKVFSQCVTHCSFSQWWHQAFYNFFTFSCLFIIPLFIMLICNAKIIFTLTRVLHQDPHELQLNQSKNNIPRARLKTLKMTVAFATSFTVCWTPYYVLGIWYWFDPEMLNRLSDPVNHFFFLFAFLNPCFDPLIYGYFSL
Chain of 5-hydroxytryptamine receptor 2A (Homo sapiens) (P28223 whole entry, looked up): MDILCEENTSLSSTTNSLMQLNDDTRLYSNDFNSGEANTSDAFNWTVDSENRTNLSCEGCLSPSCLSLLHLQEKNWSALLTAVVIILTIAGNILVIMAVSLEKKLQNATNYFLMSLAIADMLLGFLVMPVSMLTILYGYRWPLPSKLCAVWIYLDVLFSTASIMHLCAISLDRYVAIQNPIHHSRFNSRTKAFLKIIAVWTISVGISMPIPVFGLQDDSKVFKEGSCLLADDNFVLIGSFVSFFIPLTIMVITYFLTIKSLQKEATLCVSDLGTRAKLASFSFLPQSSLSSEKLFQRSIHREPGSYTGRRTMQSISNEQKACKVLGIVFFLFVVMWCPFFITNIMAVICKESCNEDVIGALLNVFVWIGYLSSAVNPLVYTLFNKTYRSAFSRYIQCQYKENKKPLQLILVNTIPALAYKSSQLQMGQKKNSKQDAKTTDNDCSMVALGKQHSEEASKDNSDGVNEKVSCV
Chain of KiSS-1 receptor (Homo sapiens) (Q969F8 whole entry, looked up): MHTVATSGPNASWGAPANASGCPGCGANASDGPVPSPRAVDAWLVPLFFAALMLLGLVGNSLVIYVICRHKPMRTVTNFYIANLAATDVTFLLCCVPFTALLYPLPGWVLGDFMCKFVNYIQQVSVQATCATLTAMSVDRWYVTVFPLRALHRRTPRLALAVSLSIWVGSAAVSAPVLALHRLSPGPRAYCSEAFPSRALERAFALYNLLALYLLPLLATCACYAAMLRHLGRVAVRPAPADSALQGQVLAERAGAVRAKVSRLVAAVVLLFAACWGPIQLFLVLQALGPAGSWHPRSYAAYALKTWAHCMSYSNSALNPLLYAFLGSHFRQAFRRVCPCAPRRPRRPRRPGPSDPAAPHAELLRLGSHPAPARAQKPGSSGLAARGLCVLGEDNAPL
Chain of D(2) dopamine receptor (Homo sapiens) (P14416 whole entry, looked up): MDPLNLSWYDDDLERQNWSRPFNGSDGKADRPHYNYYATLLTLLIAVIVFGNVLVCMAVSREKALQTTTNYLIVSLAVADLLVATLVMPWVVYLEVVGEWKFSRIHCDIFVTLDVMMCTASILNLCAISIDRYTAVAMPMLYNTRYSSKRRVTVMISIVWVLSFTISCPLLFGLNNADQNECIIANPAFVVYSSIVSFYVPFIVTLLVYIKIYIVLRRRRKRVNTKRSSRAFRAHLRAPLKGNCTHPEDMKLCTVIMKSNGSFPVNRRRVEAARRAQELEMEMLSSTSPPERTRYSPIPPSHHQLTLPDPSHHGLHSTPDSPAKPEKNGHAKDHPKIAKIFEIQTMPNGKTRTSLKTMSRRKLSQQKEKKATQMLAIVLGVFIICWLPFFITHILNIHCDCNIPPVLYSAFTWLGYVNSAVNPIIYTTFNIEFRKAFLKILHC

`CCN(CCO)CCCC(C)Nc1ccnc2cc(Cl)ccc12` (stereo not given): the activity change, negative = cytotoxicity was -14.6% [at 8.39 µM] in assay [1], -18.4% [at 5.99 µM] in assay [8], -0.0605% [at 5.99 µM] in assay [9] and 14.7% [at 5.99 µM] in assay [10]. For the same compound, in [2], the activity, positive = activation is -5.51% [at 8.39 µM]. Further, the activity change in assay [3] is -0.334% [at 5.22 µM, hits give high values]. The activation in assay [4] was -0.232% [at 6.97 µM]; in assay [5], -1.14% [at 5.23 µM]; in assay [6], 9.14% [at 5.99 µM]; in assay [7], 0.449% [at 5.99 µM]; in [11] it was 0.694% [at 5.99 µM]; in assay [12], 0.273% [at 8.39 µM]. In addition, the activity change, negative = inhibition in assay [13] is -1.93% [at 8.39 µM]; in [14] it was 1.52% [at 8.39 µM]; in assay [15] it was 12.2% [at 8.38 µM].

For `O=C(OCC1(COC(=O)c2cccnc2)CCCC(COC(=O)c2cccnc2)(COC(=O)c2cccnc2)C1O)c1cccnc1`, the Potency result in [1], in assay [2], in assay [3], in assay [6], in assay [7] and in [8] was “inactive” throughout. For the same compound, the Potency entry in [9], in assay [10], in assay [16], in assay [17], in [18] and in assay [14] was “inactive” throughout. Also, the Potency entry in [19] and in assay [15] was “inactive” in each case. Also, the result in assay [4] and in [5] was inactive.

Turning to `C/C(=C\C(C)CC(C)CC(C)C)C1CC(=O)OC1=O` (stereo not given), the Potency result in assay [1], in assay [2], in [3], in [6], in [7] and in [8] was “inactive” in each case. The Potency result in assay [9], in assay [10], in assay [16], in assay [17], in assay [18] and in [12] was “inactive” each time. The Potency entry in assay [14] and in [15] was “inactive” in each case. The result in [4] and in [5] was inactive.

As to `CC(C)(C)c1cc(CCC(=O)NN)cc(C(C)(C)C)c1O`, the Potency result in assay [1], in [2], in [3], in assay [6], in assay [7] and in [8] was “inactive” throughout. The Potency entry in assay [9], in assay [10], in assay [16], in assay [17], in assay [18] and in assay [12] was “inactive” in each case. Moreover, the Potency entry in assay [13], in assay [14] and in assay [19] was “inactive” throughout. The result in assay [4] and in assay [5] was inactive.

For `Oc1ccc(-c2ccc(O)cc2)cc1`, the Potency entry in [1], in assay [3], in assay [6], in assay [7], in assay [8] and in assay [9] was “inactive” throughout. The Potency result in assay [10], in assay [16], in assay [17], in assay [18], in assay [13] and in [14] was “inactive” each time. Besides, the Potency entry in assay [19] and in [15] was “inactive” in each case. Moreover, the Potency in [2] is 30.8 µM (active). Besides, the result in assay [4] and in [5] was inactive.

For `O=C1CCCN1CCO`, the Potency result in assay [1], in assay [2], in assay [3], in assay [6], in [7] and in assay [8] was “inactive” in each case. The Potency result in [9], in [10], in [16], in assay [17], in [18] and in assay [14] was “inactive” throughout. Further, the Potency entry in [20], in assay [19] and in assay [15] was “inactive” throughout. The result in assay [4] and in assay [5] was inactive.

In the case of `CC(=O)c1ccc2ccc3ccccc3c2c1`, the Potency entry in assay [1], in assay [2], in assay [3], in assay [6], in [7] and in assay [8] was “inactive” in each case. The Potency result in assay [9], in assay [10], in assay [16], in [17], in assay [18] and in [13] was “inactive” each time. Moreover, the Potency result in [14], in [19] and in assay [15] was “inactive” throughout. The result in assay [4] and in [5] was inactive.

On to `C/C=C/C=C/CCCCCCCO`, for which the Potency entry in assay [1], in assay [3], in [6], in assay [7], in assay [8] and in [9] was “inactive” in each case. Also, the Potency entry in [10], in assay [16], in assay [17], in [18], in [14] and in assay [19] was “inactive” in each case. Also, in [2], the Potency is 68.6 µM (active). The outcome in [4] and in assay [5] was inactive.
